Here are results for ten compounds from PubChem BioAssay.

Assay [1] in a line: viability loss in pontine glioma line – cell-based, JHH-DIPG-1, MIPE4.0, CellTiter-Glo, qHTS, dose response (AID 1347062; cut-off not given, nearly all actives have AC50 up to about 27 µM;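 as to AC50: cells exposed to compound for two days before readout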). Particulars: JHH-DIPG-1 viability, CellTiter-Glo ATP luminescence. (In ATP-based viability assays light output follows the ATP content of the culture.)
Assay [2] in a line: viability loss in pontine glioma line – cell-based, SU-DIPG-IV, MIPE4.0, CellTiter-Glo, qHTS, dose response (AID 1347063).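 Also: compound exposure lasted 48 hours before the viability readout.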 The note with it: CellTiter-Glo ATP luminescence.
Assay [3] in a line: growth inhibition of DIPG cells – cell-based, MIPE4.0 library, CellTiter-Glo luminescence, qHTS (AID 1347066).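 Also: cells exposed to compound for 48 hours before readout.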 Particulars: SU-DIPG-VI viability, CellTiter-Glo ATP luminescence.
Assay [4] can be described thus: viability loss in pontine glioma line – cell-based, SU-DIPG-XIII, MIPE5.0, CellTiter-Glo, qHTS, dose response (AID 1347064; cut-off not given, nearly all actives have AC50 up to about 23 µM;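 as to AC50: cells exposed to compound for 48 hours before the viability read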). Particulars: CellTiter-Glo ATP luminescence.
Assay [5] is described as follows: viability loss in pontine glioma line – cell-based, SU-DIPG-XXV, MIPE5.0, CellTiter-Glo, qHTS, dose response (AID 1347065; cut-off not given, nearly all actives have AC50 up to about 26 µM;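 also: cells exposed to compound for 48 hours before ATP readout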). The note with it: CellTiter-Glo ATP luminescence.
Assay [6] in a line: JHH-DIPG-1 glioma cell viability, MIPE5.0 library, CellTiter-Glo luminescence, qHTS (AID 1347067; cut-off not given, nearly all actives have AC50 up to about 26 µM;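 also: cells exposed to compound for 48 hours before readout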). Particulars: JHH-DIPG-1 glioma viability, CellTiter-Glo ATP luminescence.
A short description of assay [7]: growth inhibition of DIPG cells – cell-based, MIPE5.0 library, qHTS (AID 1347068; cut-off not given, nearly all actives have IC50 up to about 30 µM;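 as to IC50: cells exposed to compound for 48 hours before viability readout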). Particulars: SU-DIPG-XXV viability.
Assay [8] deals with Mitogen-activated protein kinase 7 (Homo sapiens) (UniProt Q13164). Kind of assay: Gal4-ERK5 driven luciferase induction – cell-based, HTS, primary screen (AID 1508626;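 active = luciferase signal above three times the same-plate solvent-only control wells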;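 also: luciferase driven by Gal4-ERK5 fusion binding five Gal4 sites before minimal TATA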). Particulars: HeLa Gal4-ERK5 transactivation, 18 h, at 5 µM, stronger effect = higher value.
The nature of assay [9]: galactose survival enhancers in mitochondrial complex I cybrids – cell-based, galactose medium, ATP luminescence, primary screen (AID 1645843;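 active = z-score of at least 1.8 in each of two replicates, scored against plate mean and spread of sample wells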;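 also: positive z means more ATP and so rescue of galactose-driven cybrid death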). The note with it: complex I mutant cybrid cells, 72 h, stronger effect = higher value.
The target in assay [10] is ATP-dependent translocase ABCB1 (Homo sapiens) (UniProt P08183). Kind of assay: P-glycoprotein substrate transport blockade – cell-based (AID 377; in the data active = fluorescence slope change above about 50%). Particulars: MDR1-expressing cells, fluorescent substrate accumulation slope; stronger effect = higher value; concentration not given here.
Assay [11] can be described thus: growth inhibition, single agents and combos, LFS_MB_1R, cell-based, cisplatin or BGB combos, synergistic combos for chromothripsis tumors (AID 1671452; in the data active = inhibition above about 80%;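 also: cells exposed for 96 hours before readout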). The note with it: LFS_MB_1R medulloblastoma cells, stronger effect = higher value.
Assay [12] is described as follows: growth inhibition, single agents and combos, CRL2098, cell-based, BGB or cisplatin IC20 combos, synergistic combos for chromothripsis tumors (AID 1671454; in the data active = inhibition above about 80%;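 also: cells exposed for 96 h before readout; 0% = vehicle DMSO and 100% = killing by high DMSO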). The note with it: CRL2098 osteosarcoma cells, drug combinations, stronger effect = higher value.
Assay [13] can be described thus: growth inhibition, single agents and combos, HD-MB03, cell-based, BGB or cisplatin IC20 combos, synergistic combos for chromothripsis tumors (AID 1671455; in the data active = inhibition above about 83%;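 also: 0% = vehicle DMSO and 100% = high DMSO as cytotoxic control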). The note with it: HD-MB03 medulloblastoma cells, stronger effect = higher value.
Assay [14] in a line: growth inhibition, single agents and combos, UWB1.289, cell-based, BGB or cisplatin combos, synergistic combos for chromothripsis tumors (AID 1671456; in the data active = inhibition above about 80%;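 also: cells exposed to compound for four days; 0% = vehicle DMSO and 100% = killing by high DMSO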). Particulars: UWB1.289 ovarian carcinoma cells, stronger effect = higher value.
Assay [15] is described as follows: growth inhibition, single agents and combos, LFS_MB_2R, cell-based, cisplatin combos, synergistic combos for chromothripsis tumors (AID 1671457; in the data active = inhibition above about 80%;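 also: cells exposed to compound for four days before readout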). The note with it: LFS_MB_2R medulloblastoma cells, stronger effect = higher value.
A short description of assay [16]: UWB1.289_BRCA1 ovarian cancer growth, cell-based, BGB or cisplatin combinations (AID 1671459; in the data active = inhibition above about 80%). The note with it: UWB1.289 BRCA1 ovarian carcinoma, drug combinations, stronger effect = higher value.
Assay [17] can be described thus: drug combination toxicity in non-malignant astrocytes – cell-based, BGB or cisplatin IC20 combos, cytotoxicity control for chromothriptic childhood tumor combination screen (AID 1671460; in the data active = inhibition above about 80%;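 also: cells exposed to compounds for 96 hours before viability readout; 0% = vehicle and 100% = killing control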). The note with it: Human astrocytes, viability inhibition, drug combinations, at 0.5 µM, stronger effect = higher value.
Assay [18] can be described thus: BT084 cell growth, single and combined drugs, ICGC_MB145, cisplatin and BGB IC40 combos (AID 1671461; in the data active = inhibition above about 80%;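 also: cells exposed to drugs for 96 hours; 0% = vehicle DMSO and 100% = high DMSO full killing control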). The note with it: BT084 medulloblastoma cells, drug combinations, stronger effect = higher value.
Assay [19] can be described thus: RCMB18 cell growth, single agent and combined, cisplatin and BGB IC40 combos (AID 1671462; in the data active = inhibition above about 80%;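 also: cells exposed to compound for four days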). The note with it: RCMB18 medulloblastoma cells, stronger effect = higher value.
A short description of assay [20]: CRL1545 cell growth, single agent and combined, cisplatin and BGB IC20 combos (AID 1671464; in the data active = inhibition above about 80%;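 also: cells exposed to compound for 96 hours before readout; 0% = vehicle DMSO and 100% = high DMSO killing control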). Particulars: CRL1545 osteosarcoma cells, stronger effect = higher value.
Setting [21] is: measured here: combination with cisplatin, at 0.5 µM.
Where [22] appears, read: measured here: combination with cisplatin, at 5 µM.

Results filed as inconclusive are left out. Calls of active or inactive are those of the source. Unless noted, the limit is not given here; nearly all actives have AC50 up to about 30 µM.

Chain of ATP-dependent translocase ABCB1 (Homo sapiens) (P08183 whole entry, looked up): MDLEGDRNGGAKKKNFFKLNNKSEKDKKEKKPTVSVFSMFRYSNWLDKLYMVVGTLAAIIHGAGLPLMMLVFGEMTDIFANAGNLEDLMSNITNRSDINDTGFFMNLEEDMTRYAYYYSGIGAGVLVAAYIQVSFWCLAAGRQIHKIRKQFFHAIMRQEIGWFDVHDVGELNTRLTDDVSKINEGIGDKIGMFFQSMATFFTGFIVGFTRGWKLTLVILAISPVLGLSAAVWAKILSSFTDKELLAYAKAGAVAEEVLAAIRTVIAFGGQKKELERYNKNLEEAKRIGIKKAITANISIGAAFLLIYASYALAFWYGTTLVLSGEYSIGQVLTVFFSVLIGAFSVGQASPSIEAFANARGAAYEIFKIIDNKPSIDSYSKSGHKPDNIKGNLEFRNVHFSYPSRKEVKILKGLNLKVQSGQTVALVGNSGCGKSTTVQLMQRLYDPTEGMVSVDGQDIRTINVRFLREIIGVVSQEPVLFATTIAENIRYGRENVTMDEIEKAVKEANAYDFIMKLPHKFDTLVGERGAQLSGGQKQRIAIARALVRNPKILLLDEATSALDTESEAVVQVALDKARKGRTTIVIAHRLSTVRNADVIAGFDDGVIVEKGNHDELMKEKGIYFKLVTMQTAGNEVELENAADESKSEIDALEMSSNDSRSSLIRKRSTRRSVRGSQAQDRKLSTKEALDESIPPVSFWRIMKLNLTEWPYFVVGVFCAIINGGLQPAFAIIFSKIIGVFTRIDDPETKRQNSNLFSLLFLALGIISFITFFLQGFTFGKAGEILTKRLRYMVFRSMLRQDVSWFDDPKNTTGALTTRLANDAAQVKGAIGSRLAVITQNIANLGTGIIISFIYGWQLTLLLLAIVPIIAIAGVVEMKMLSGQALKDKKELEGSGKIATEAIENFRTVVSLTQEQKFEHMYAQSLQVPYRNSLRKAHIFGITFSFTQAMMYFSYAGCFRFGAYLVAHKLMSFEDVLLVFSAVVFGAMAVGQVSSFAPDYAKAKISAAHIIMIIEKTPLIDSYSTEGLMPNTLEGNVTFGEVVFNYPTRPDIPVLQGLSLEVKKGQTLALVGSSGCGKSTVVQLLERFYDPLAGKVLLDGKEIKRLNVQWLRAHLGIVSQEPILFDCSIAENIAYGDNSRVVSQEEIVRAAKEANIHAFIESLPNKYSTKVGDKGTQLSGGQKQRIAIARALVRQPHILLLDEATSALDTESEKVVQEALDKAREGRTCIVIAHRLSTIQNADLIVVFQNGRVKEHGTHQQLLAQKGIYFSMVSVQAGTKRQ
Chain of Mitogen-activated protein kinase 7 (Homo sapiens) (Q13164 whole entry, looked up, the tested form may be a part): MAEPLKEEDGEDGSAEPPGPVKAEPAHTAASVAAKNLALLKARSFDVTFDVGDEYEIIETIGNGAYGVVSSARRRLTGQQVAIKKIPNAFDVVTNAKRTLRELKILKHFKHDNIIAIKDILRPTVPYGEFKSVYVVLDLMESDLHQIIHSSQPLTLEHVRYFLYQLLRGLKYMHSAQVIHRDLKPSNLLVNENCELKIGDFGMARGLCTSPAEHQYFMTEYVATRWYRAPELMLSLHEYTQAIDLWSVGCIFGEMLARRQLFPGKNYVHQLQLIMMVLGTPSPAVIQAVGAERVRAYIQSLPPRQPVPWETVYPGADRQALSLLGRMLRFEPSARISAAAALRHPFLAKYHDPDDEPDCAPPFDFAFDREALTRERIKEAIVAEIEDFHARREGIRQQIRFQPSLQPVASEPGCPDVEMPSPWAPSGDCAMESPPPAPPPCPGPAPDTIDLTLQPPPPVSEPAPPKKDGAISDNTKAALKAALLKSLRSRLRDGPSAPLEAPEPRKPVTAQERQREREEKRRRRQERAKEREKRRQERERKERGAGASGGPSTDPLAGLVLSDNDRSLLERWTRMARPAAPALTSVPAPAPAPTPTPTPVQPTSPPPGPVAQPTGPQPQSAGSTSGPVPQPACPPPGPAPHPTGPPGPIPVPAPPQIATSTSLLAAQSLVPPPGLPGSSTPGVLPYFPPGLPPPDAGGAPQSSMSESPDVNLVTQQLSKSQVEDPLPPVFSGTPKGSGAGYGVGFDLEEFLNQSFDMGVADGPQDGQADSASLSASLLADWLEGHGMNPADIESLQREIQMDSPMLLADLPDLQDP

Regarding `C[C@H]1[C@H](NC(=O)/C(=N/OC(C)(C)C(=O)O)c2csc(N)n2)C(=O)N1S(=O)(=O)O` (stereo in doubt), the result in assay [1], in assay [2] and in assay [3] was inactive.
Consider `CN(N=O)C(=O)N[C@@H]1[C@@H](O)[C@H](O)[C@@H](CO)O[C@@H]1O`, for which the compound was classed as inactive in assay [4], in assay [5], in [6] and in assay [7]. The luciferase signal in assay [8] was 120 AU (inactive).
`C#CCN(C)CCCOc1ccc(Cl)cc1Cl`: the z-score in [9] was -0.39 (inactive).
In general, AC50 refers to the concentration giving half of the maximal activity seen. The term IC50 denotes the concentration needed to halve the response being measured. Regarding `COc1cccc2c1C(=O)c1c(O)c3c(c(O)c1C2=O)C[C@@](O)(C(C)=O)C[C@@H]3O[C@H]1C[C@H](N)[C@H](O)[C@H](C)O1`, the concentration at half-maximal activity (AC50) in assay [1] was 33.2 nM (active); in assay [2] it was 46.9 nM (active); in assay [4], 742 nM (active); in assay [5], 742 nM (active); in assay [6] it was 742 nM (active). Moreover, the half-inhibitory concentration (IC50) in assay [7] was 3320 nM (active). The luciferase signal in assay [8] is 300 AU (active). Further, the z-score in assay [9] is -2.16 (inactive).
Turning to `COc1cc2c(c(OC)c1OC)-c1ccc(OC)c(=O)cc1[C@@H](NC(C)=O)CC2`, the fluorescence slope change in assay [10] was 7.7% (inactive). Besides, the AC50 in assay [1] is 105 nM (active); in assay [4] it was 52.5 nM (active); in assay [5], 41.7 nM (active); in assay [6], 29.5 nM (active). Also, the compound was classed as inactive in assay [2]. The IC50 in [7] was 46.8 nM (active). In assay [8], the luciferase signal was 88 AU (inactive). Further, the z-score in assay [9] is -0.69 (inactive).
On to `CCN(CC)C(=O)c1ccc(O)c(OC)c1`, for which the fluorescence slope change in assay [10] was 53.1% (active). For the same compound, the luciferase signal in [8] is 52 AU (inactive). Besides, the z-score in assay [9] was 0.21 (inactive).
In the case of `COc1c(C)c2c(c(O)c1C/C=C(\C)CCC(=O)OCCN1CCOCC1)C(=O)OC2`, the compound was called inactive in assay [3]. In addition, the z-score in [9] was 1.7 (inactive).
A word on the inhibition: it is the drop in the measured response relative to a control, in per cent. Consider `CN1CCN(c2c(F)cc3c(=O)c(C(=O)O)cn4c3c2OCN4C)CC1`, for which the result in [1], in [2] and in assay [3] was inactive. For the same compound, the inhibition in [11] (at 0.5 µM) is -24.2% (inactive); in assay [11] (measured here: combination with BGB IC40, at 0.05 µM) it was -29.1%; in [11] (setting [21]) it was -7.67%; in assay [11] (setting [22]), 23.6%; in [12] (at 0.5 µM), -52.3% (inactive); in assay [12] (measured here: combination with BGB at IC20, at 0.5 µM) it was -51%. The inhibition in assay [12] (measured here: combination with cisplatin at IC20, at 0.5 µM) was -59.8%; in assay [13] (at 0.5 µM), -2.64% (inactive); in assay [13] (measured here: combo with BGB at IC20, at 0.5 µM) it was 4.92%; in [13] (measured here: combo with cisplatin at IC20, at 0.5 µM), 0.073%; in assay [14] (at 0.5 µM), -1.17% (inactive); in [14] (measured here: inhibition with BGB combination, at 0.05 µM) it was -15.9%. Further, the inhibition in [14] (measured here: inhibition with cisplatin combination, at 0.05 µM) is 9.55%; in assay [15] (at 0.5 µM) it was -13.7% (inactive); in assay [15] (setting [21]), -20.3%; in [15] (setting [22]) it was -60.6%; in [16] (BGB combination, concentration series, at 5 µM) it was 1.13%; in assay [16] (at 0.5 µM), 0.06% (inactive). For the same compound, the inhibition in assay [16] (cisplatin combination, concentration series, at 5 µM) is 8.22%; in assay [17], 6.55% (inactive); in assay [17] (measured here: combo with BGB IC20), 4.16%; in assay [17] (measured here: combo with cisplatin IC20) it was 12.5%; in assay [18] (at 0.5 µM) it was -6.03% (inactive); in assay [18] (cisplatin combination, at 0.5 µM) it was -9.98%. Further, the inhibition in assay [18] (cisplatin combination, at 5 µM) is 4.69%; in [18] (measured here: BGB IC40 combination 0.05 uM, at 0.05 µM), 6.42%; in assay [18] (single agent, at 5 µM) it was -5.93%; in [19] (at 0.5 µM), -12.6% (inactive); in [19] (cisplatin combo, at 5 µM), -14.3%; in assay [19] (measured here: BGB IC40 combination, at 0.05 µM), -20.1%. The inhibition in [19] (setting [21]) was -5.19%; in [19] (single agent, at 5 µM) it was -1.41%; in assay [20] (at 0.5 µM) it was -1.5% (inactive); in assay [20] (measured here: with BGB IC20 combination, at 0.5 µM), -0.247%; in assay [20] (measured here: with cisplatin IC20 combination, at 0.5 µM), -4.44%; in assay [20] (single agent, at 0.05 µM), -8.36%. For the same compound, in assay [20] (single agent, at 5 µM), the inhibition worked out at 2.43%.
Turning to `CN(C)CCN(Cc1ccc(Cl)cc1)c1ccccn1`, in [10], the fluorescence slope change is 92.6% (active). Further, the outcome in assay [1] and in [3] was inactive.
Turning to `Cc1cc(=O)oc2cc(O)ccc12`, the compound was classed as inactive in assay [1], in assay [2], in [5], in [3] and in [6].
